How the values were obtained:
Details in all cases: concentration: 1 μM, replicates: in singlicate; n = 1
JNK1 = system: T1, JNK1
T1 construct: gene MAPK8

JNK2 = system: T2, JNK2
T2 construct: gene MAPK9

JNK3 = system: T3, JNK3
T3 construct: gene MAPK10

KIT-autoinhibited = system: KIT-autoinhibited
KIT = system: KIT
LATS1 = system: LATS1
LATS2 = system: LATS2
LCK = system: LCK
LIMK1 = system: LIMK1
LIMK2 = system: LIMK2
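Note: KINOMEscan kinase panel screen.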

Compound	%Inh (JNK1) [%]	%Inh (JNK2) [%]	%Inh (JNK3) [%]	%Inh (KIT-autoinhibited) [%]	%Inh (KIT) [%]	%Inh (LATS1) [%]	%Inh (LATS2) [%]	%Inh (LCK) [%]	%Inh (LIMK1) [%]	%Inh (LIMK2) [%]
Cn1cc(-c2ccc3c(c2)CCN3C(=O)Cc2cccc(C(F)(F)F)c2)c2c(N)ncnc21 [GSK2606414]	1	0	0	0	87	0	0	20	0	9
Nc1nccc2scc(-c3ccc4c(c3)CCN4C(=O)Cc3cc(F)ccc3F)c12 [GSK2587663]	22	26	8	0	64	0	8	22	4	13
O=C(CCO)NCCn1ccc2ncnc(Nc3ccc(Oc4cccc(C(F)(F)F)c4)c(Cl)c3)c21	8	0	1	0	0	5	2	26	0	0
Fc1cccc(COc2ccc(Nc3ncnc4nn5ccccc5c34)cc2Cl)c1 [GW689066]	11	10	0	0	0	0	0	5	0	0
C[C@H]1CC[C@@H](C(=O)Nc2ccccc2)CN1c1cc(-c2ccc3c(N)n[nH]c3c2)nc(N)n1 [GSK2283293]	5	25	1	16	1	0	9	5	0	0
Nc1nc(-c2cccnc2)c(-c2ccnc3ccccc23)s1 [GW684083]	23	29	11	0	23	0	26	17	0	0
Cl.Fc1ccccc1COc1ccc(Nc2ncnc3ccc(-c4nnc(C(F)(F)F)o4)cc23)cc1Cl [GW424170]	0	4	0	0	13	0	0	12	0	16
O=C(Nc1ccccc1F)NC1CCN(c2ccnc(Nc3ccc(F)cc3)n2)C1 (stereo not drawn) [GSK1379722]	29	31	23	0	5	0	0	14	10	0
Cl.c1ccc(Cn2ncc3cc(Nc4ncnc5ccccc45)ccc32)cc1 [GW273749]	5	5	0	0	4	0	0	15	0	75
NC(=O)c1sc(-n2cnc3ccccc32)cc1OCc1ccccc1F [GSK1024306]	3	28	14	0	0	0	0	9	0	20
CSc1nn2c(=O)cc(N3CCOCC3)nc2n1Cc1cccc(Cl)c1Cl [GSK2347225]	11	26	10	0	23	9	9	31	11	19
CN1c2ccc(-c3ccc(C(=O)NCCO)cc3)cc2-c2[nH]ncc2S1(=O)=O	14	1	0	17	17	0	11	28	17	7
Nc1nc(-c2ccc3c(N)n[nH]c3c2)cc(N2CCC[C@@H](C(=O)Nc3ccccc3)C2)n1.O=C(O)C(F)(F)F.O=C(O)C(F)(F)F [GSK2288359]	0	0	0	4	25	0	16	0	10	7
CN1CCC(n2cnc(-c3ccc(F)cc3)c2-c2ccnc(NC3CCNCC3)n2)CC1 [SB-229482]	71	96	92.4	0	25	0	8	0	0	30
FC(F)(F)c1cc(Nc2nccc(-c3c(-c4ccc(Cl)cc4)nn4ncccc34)n2)ccc1Cl [GW829351]	8	58	65	1	38	0	0	0	0	0
COc1ccc(Nc2nccc(N3CCC(NC(=O)c4cccc(NC(C)=O)c4)C3)n2)cc1 (stereo not drawn) [GSK1379732]	16	23	26	0	7	0	9	9	0	0
Cn1ccc2ncnc(Oc3ccc(NC(=O)Nc4cccnc4)c(Cl)c3)c21	0	0	0	0	98.7	23	0	0	0	0
Cl.c1ccc(Cn2ccc3cc(Nc4ncnc5ccccc45)ccc32)cc1 [GW275568]	0	23	16	0	41	0	22	41	8	15
COc1ccc(Nc2nccc(N3CCC(NC(=O)Nc4ccc5c(c4)OCO5)C3)n2)cc1 (stereo not drawn) [GSK1379745]	18	20	20	0	48	0	0	24	0	26
CS(=O)(=O)CCNCc1ccc(-c2ccc3ncnc(Nc4ccc(OCc5ccccc5)c(Cl)c4)c3c2)o1.Cl [GW574783]	18	4	0	0	10	0	11	30	0	1
Cl.Cn1ccc(-c2cccc(Nc3ccnc4cc(-c5nccs5)ccc34)c2)n1 [GW525701]	12	13	2	0	33	0	0	3	0	0
OCCOCCn1ccc2ncnc(Nc3ccc(Oc4cccc(Cl)c4)c(Cl)c3)c21	0	0	0	0	0	0	0	41	0	0
FC(F)(F)c1ccc(-c2cc(-c3c[nH]nc3-c3ccccn3)ccn2)cc1 [GW599550]	0	5	0	0	26	0	40	25	7	0
Fc1cccc(COc2ccc(Nc3ncnc4cc[nH]c34)cc2Cl)c1	33	17	46	6	24	26	25	25	22	17
Cc1cc(N2CCC(NS(=O)(=O)c3ccc(F)cc3)CC2)nc(Nc2cccc(C#N)c2)n1.O=C(O)C(F)(F)F [GSK1653537]	16	17	0	0	0	0	0	10	0	0
CCc1nc(-c2cccc(C)c2)c(-c2ccnc(NC(=O)c3ccccc3)c2)s1	53	79	93.3	6	21	30	100	0	0	0
CC(=O)Nc1n[nH]c2ncc(-c3ccccc3)cc12 [SB-548492]	40	17	17	21	67	14	4	30	0	45
Fc1ccc(Nc2nccc(-c3c(-c4ccc(Cl)cc4)nn4ncccc34)n2)cc1F [GW829058]	40	63	56	12	38	11	19	11	0	7
CC(C)N1CCC(n2cnc(-c3ccc(F)cc3)c2-c2ccnc(N)n2)CC1 [SB-223132]	23	12	0	0	0	0	0	14	0	9
Cc1ccc(NC(=O)c2cccc(C#N)c2)cc1-c1ccc(C(=O)Nc2ccncc2)cc1 [GSK1398463]	25	16	17	13	100	19	0	83	28	14

Source: publication PMC5540273 (PLoS ONE, 2017)
